BAZ2B block: qHTS Assay for Inhibitors of BAZ2B. Bromodomain adjacent to zinc finger domain protein 2B (Homo sapiens), Q9UIF8. AlphaScreen BAZ2B-H3K14Ac peptide displacement. Potency, µM (titrated, usually from 114 µM), for the others: top-dose activity change, negative = inhibition, actives largely listed as inhibitors. 360,000 compounds, 4.4% hits; note: % is set by controls: 0 for no effect and ±100 for the full control effect; nearly all actives have a fitted effect of over 60% in size
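Complex of BAZ2B and biotin-H3K14Ac (50 nM apiece) forms over 30 min at RT, then faces library compounds up to 110 uM for another 30 min; AlphaScreen beads added, 20 min dark incubation, luminescence read.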
G9a inh: qHTS Assay for Inhibitors of Histone Lysine Methyltransferase G9a. G9a H3K9 monomethylation, AlphaScreen, 2 h. Potency, µM (top dose mostly 102 µM), without a hit: at the top dose activity, negative = inhibition, hits mostly inhibitors. 350,000 compounds, 8.8% hits. AID 504332, 2011; note: % is set by controls: 0 for no effect and ±100 for the full control effect; nearly all actives have a fitted effect of over 75% in size
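G9a (20 nM) preincubated 15 min RT with compounds, then 500 nM biotinylated H3K9 peptide and 20 uM SAM added; 2 h RT reaction. Monomethyl-H3K9 product detected by AlphaScreen with anti-H3K9me1 antibody, streptavidin donor and anti-rabbit IgG acceptor beads.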
PLK1 PBD inh: qHTS for Inhibitors of PLK1-PDB (polo-like kinase 1 - polo-box domain): Primary Screen. Plk1 PBD binding of FITC phosphopeptide, fluorescence polarization. 360,000 compounds, 2.8% hits. Potency, µM, inactives show max response, negative = inhibition, most hits filed as inhibitors; note: series mostly up to about 57 µM; % is set by controls: 0 for no effect and ±100 for the full control effect; nearly all actives have a fitted effect of over 65% in size
HP1b binding inh: HTS for Inhibitors of HP1-beta Chromodomain Interactions with Methylated Histone Tails; 390,000 compounds, 0.56% hits; AlphaScreen HP1-beta / biotin-H3K9me3 peptide binding; Potency, µM (highest dose often 114 µM), without a hit: at the highest dose activity change, negative = inhibition, most hits filed as inhibitors; Chromobox protein homolog 1 (Homo sapiens), P83916; note: nearly all actives have a fitted effect of over 70% in size
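Compound inhibition of the preformed complex between 50 nM HP1-beta and 50 nM biotinylated H3K9me3 peptide was read by AlphaScreen. Buffer was PBS pH 7.4 with 0.01% Tween-20. Incubations ran 30 min at room temperature, with 10 ug/mL donor/acceptor beads.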
VDR inhibitor: Inhibitors of the vitamin D receptor (VDR): qHTS. Vitamin D3 receptor (Homo sapiens), P11473. VDR-SRC2-3 peptide fluorescence polarization, 2 h. Potency, µM, for the others: max response, negative = inhibition, hits mostly inhibitors. 400,000 compounds, 0.93% hits. AID 504847, 2011; note: % is set by controls: 0 for no effect and ±100 for the full control effect
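After 23 nl compound addition and a short centrifugation, plates sat for 2 hours at ambient temperature; polarization of fluorescence then indicated loss of VDR binding to peptide SRC2-3.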
JMJD2A Tudor inh: qHTS Assay for Inhibitors of JMJD2A-Tudor Domain; 390,000 compounds, 4.4% hits; Potency, µM (titrated, usually from 114 µM), for inactives: at the top dose activity change, negative = inhibition, hits mostly inhibitors; AID 504339, 2011; AlphaScreen JMJD2A-Tudor / H3K4me3 peptide binding; Lysine-specific demethylase 4A (Homo sapiens), O75164; note: % is set by controls: 0 for no effect and ±100 for the full control effect; nearly all actives have a fitted effect of over 50% in size
Target sequence (O75164 whole entry, looked up, the tested form may be a part): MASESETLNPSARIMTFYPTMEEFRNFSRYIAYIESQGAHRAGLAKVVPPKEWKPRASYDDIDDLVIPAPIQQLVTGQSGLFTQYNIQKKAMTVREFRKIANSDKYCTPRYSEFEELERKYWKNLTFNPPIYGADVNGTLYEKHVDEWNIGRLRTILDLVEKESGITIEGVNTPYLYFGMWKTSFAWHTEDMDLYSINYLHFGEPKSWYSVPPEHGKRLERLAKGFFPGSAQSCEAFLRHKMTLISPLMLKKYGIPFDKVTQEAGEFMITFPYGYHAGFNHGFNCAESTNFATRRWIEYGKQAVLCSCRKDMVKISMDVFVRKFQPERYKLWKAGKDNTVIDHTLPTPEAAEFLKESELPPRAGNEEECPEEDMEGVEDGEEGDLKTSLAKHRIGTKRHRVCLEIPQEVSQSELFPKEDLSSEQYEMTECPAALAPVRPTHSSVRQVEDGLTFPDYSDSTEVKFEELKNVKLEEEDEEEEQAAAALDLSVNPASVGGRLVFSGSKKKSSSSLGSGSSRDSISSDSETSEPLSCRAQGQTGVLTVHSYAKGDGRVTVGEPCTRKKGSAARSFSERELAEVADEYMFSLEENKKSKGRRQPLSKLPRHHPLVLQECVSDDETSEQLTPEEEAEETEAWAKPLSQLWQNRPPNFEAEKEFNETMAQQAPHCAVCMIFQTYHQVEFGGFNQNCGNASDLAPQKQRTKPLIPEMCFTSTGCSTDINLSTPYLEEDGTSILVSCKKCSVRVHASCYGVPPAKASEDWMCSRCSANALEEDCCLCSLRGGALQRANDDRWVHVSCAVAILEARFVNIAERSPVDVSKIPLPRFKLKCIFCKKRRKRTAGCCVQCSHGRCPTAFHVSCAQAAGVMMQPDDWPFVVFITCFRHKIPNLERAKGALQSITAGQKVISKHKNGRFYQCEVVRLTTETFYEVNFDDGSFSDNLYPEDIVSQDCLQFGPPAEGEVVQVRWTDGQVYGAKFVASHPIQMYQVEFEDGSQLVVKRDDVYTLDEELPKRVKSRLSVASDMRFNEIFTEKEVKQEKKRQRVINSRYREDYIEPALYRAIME
Active calls of the source: *; ? = inconclusive; . = no result shown; [ ] = another dose, or the depositor's remark. Hits are enriched below; roughly 11% of the tested compounds scored in any of these assays. Calls come from the whole dose curve; as a rule, active = well fitted curve in the direction sought with a large enough effect; inconclusive = small, poorly fitted or top-dose-only effect, or another doubt; inactive = no such curve, though single readings can be large; an effect the other way counts as inactive or inconclusive. Potency is the fitted concentration of half-maximal effect.

SMILES | BAZ2B block | G9a inh | PLK1 PBD inh | HP1b binding inh | VDR inhibitor | JMJD2A Tudor inh
COc1cc(NC(C)CCCNC(C)C)c2ncccc2c1OC (configuration not stated) | . | . | -19% | ? | ? | 0.89µM*
CCC1Nc2ncnc(N3CCOCC3)c2N(Cc2ccccc2)C1=O (configuration not stated) | 2% | 28%[2.33 µM] | -13% | 36% | 3% | -21%
Cc1cc2c(nc1C)CCCN2C[C@@H](C)O/N=C1/[C@H]2CCn3c(=O)n(-c4ccccc4)c(=O)n3[C@H]2[C@H](O)[C@@H]2O[C@H]12 | -25% | ? | -11% | 5% | -15% | -24%
CCC(C)[C@H](NC(=O)NCCCn1ccnc1)C(=O)OC (some centres not stated) | -7% | 5%[59 µM] | -19% | 18% | 3% | -13%
CCOC(=O)C1CCCN(CC(O)COCc2ccccc2OC)C1 (configuration not stated) | -2% | -3% | -4% | -6% | 13% | -8%
CCN(CC(=O)Nc1ccccc1OC)C(=O)c1cccc(-n2cccc2)c1 | ? | 45µM* | -8% | -13% | -6% | ?
COc1cc(-c2cc3n(C)c(C)c(CCC(=O)O)c(=O)n3n2)cc(OC)c1OC | . | -30%[59 µM] | . | 9% | -4% | -19%
CCC1Nc2ncnc(N3CCN(c4ccccc4)CC3)c2N(Cc2ccc(OC)cc2)C1=O (configuration not stated) | ? | 10%[2.33 µM] | -7% | 7% | 20% | ?
CC(=O)Nc1ccc(Nc2nc(C)cc(C)n2)cc1 | -2% | 0% | -9% | 14% | -9% | 2%
COCCNC(=S)N(CCc1c(C)[nH]c2ccc(OC)cc12)Cc1ccco1 | ? | 50µM* | 3% | ? | -8% | ?
O=c1c(N2CCN(c3ccc(F)cc3)CC2)csc2ccc(F)cc12 | -29% | -5%[59 µM] | . | 25%[57 µM] | 10% | -16%
CCS(=O)(=O)c1ccc2oc(SCC(=O)NC34CC5CC(CC(C5)C3)C4)nc2c1 | 56µM* | -10% | -4% | 19% | -19% | -12%
Cc1cccc(C)c1OCC(=O)Nc1nc(-c2ccc(Br)cc2)ns1 | 11% | 7%[59 µM] | . | 94% | 4% | 30%
CC(=O)N(C1CC(C)C(C#N)(C#N)C1(C#N)C#N)N(C)C (configuration not stated) | -10% | 13µM* | 2.4µM* | 20% | 35µM* | -18%
NC(Cc1ccc(F)cc1)c1csc(NC(=O)NC(c2ccccc2)c2ccccc2)n1 (configuration not stated) | . | . | 5% | . | . | .
COC(=O)C(O)(CC(=O)Nc1cc(OC)c(OC)c(OC)c1)C(F)(F)F (configuration not stated) | -1% | -15%[59 µM] | -8% | 15% | 7% | 0%
CCC(=O)Nc1nc(C)c(-c2csc(Nc3ccccn3)n2)s1 | 40µM* | 40µM* | -7% | -16% | 22% | ?
Cn1nnnc1SCC(=O)N1N=C(c2ccc(Cl)cc2)CC1c1ccco1 (configuration not stated) | . | . | -3% | 4% | -8% | -26%
CCc1ccc(S(=O)(=O)NCCc2cn3ccc(C)cc3n2)s1 | -16% | -9% | -1% | 16% | -4% | -15%
O=[N+]([O-])c1ccc(Cl)c(/C=N/n2c(-c3ccncc3)n[nH]c2=S)c1 | -1% | 4µM* | -14% | 14% | -11% | 3.2µM*
CCCCCn1c(=O)[nH]c2cc(C(=O)NCCN(CC)CC)ccc2c1=O | 8% | 17%[2.33 µM] | -2% | 42% | -4% | -12%[57.1 µM]
CC1Cc2ccccc2N1C(=S)NC(=O)c1ccco1 (configuration not stated) | . | 40µM* | -17% | ? | -7% | -35%
COc1cc(C)c(C)cc1S(=O)(=O)n1c(C)nc2ccccc21 | -33% | . | 27µM* | 16% | -22% | ?
Cc1ccc[n+](CC(=O)Nc2c(Cl)cc(Cl)cc2Cl)c1 | -5% | 0% | -3% | 7% | -10% | -13%
CCN(CC(=O)NCc1cccs1)C(=O)c1ccc(Cl)c(Cl)c1 | . | . | -4% | 18% | -15% | -15%
SMILES | BAZ2B block | G9a inh | PLK1 PBD inh | HP1b binding inh | VDR inhibitor | JMJD2A Tudor inh
O=C(OCc1c(Cl)cccc1Cl)c1ccncc1 | 14% | 38%[59 µM] | -12% | 60% | -6% | 24%
CCOC(=O)N1CCC(NC(=O)C2CCN(C(=O)c3cc4oc(C)cc4n3Cc3c(F)cccc3Cl)CC2)CC1 | ? | 35µM* | -10% | -8% | -5% | ?
O=C(O)COc1ccccc1/C=C1\SC(=Nc2ccc(F)cc2)N(c2ccc(F)cc2)C1=O | 79µM* | ? | ? | 32% | -25% | -31%
COC(=O)C1=C(C)NC(C)=C(C(=O)OCCNCc2ccccc2)C1c1cccc([N+](=O)[O-])c1 (configuration not stated) | . | ? | . | . | -20% | .
CNc1cc2c(cc1S(=O)(=O)Nc1ccc(C)c(C)c1)CCC(=O)N2 | . | . | . | . | . | -17%
CC(=O)Nc1ccc(N(CC(O)Cn2c3ccccc3c3ccccc32)S(=O)(=O)c2ccc(C)cc2)cc1 (configuration not stated) | -26% | 10µM* | 0% | 5% | -13% | -26%
CC1(C)CC(=O)c2cc(C(=O)Nc3ccc(Cl)cc3)c(=O)[nH]c2C1 | 1% | 24%[59 µM] | . | 44% | -11% | -12%
COc1ccc(C)cc1NC(=O)C1CCCN1S(=O)(=O)c1ccccc1F (configuration not stated) | 11% | 8.9µM* | 0% | 42% | 0% | 4%
Cc1ccc(C(=O)C2CCN(CC(=O)Nc3ccc(N(C)C)cc3)CC2)cc1 | -79% | 40µM* | -8% | -47% | 14% | 45µM*
S=c1[nH]nc(COc2ccccc2)n1/N=C/c1ccc(Br)cc1 | -6% | 20µM* | 27µM* | 5% | -21% | -21%
CCSc1nnc(N2C(=O)C(O)=C(C(=O)c3ccco3)C2c2cccc(OC)c2)s1 (configuration not stated) | ? | 35µM* | ? | 24% | ? | 89µM*
CCOC(=O)c1cc2occc2n1CCCN1C(=O)c2ccccc2C1=O | 50µM* | 14µM* | -1% | ? | 15% | ?
CN1/C(=C\C(=O)Nc2ccc(F)cc2)C(C)(C)c2ccccc21 | ? | 45µM* | 0% | 2% | 1% | -27%
Cc1ccc(NC(=O)CN2CCCCCC2)cc1Br | ? | 22µM* | -2% | ? | -4% | 3.2µM*
COc1ccc(O)c(/C=N/N2CCCCC2)c1 | 50µM* | 50µM* | -19% | 4% | 12% | 50µM*
CCOc1ccc(-c2c(C#N)c(N)nc3sc(C(=O)c4ccccc4)c(N)c23)cc1 | 0% | 4%[59 µM] | ? | 112% | -15% | 15%
COc1ccccc1NC(=O)CCCCCN1C(=O)c2cccc([N+](=O)[O-])c2C1=O | -4% | . | -15% | 36% | -12% | -31%
